# Screening data (PubChem BioAssay)
# The entries come from a sample that favours hits as a whole.
# miR122 inh: miR-122 sensor activation | 0.14% of 340,000 active | Huh7 psiCHECK-miR122 Renilla luciferase sensor, 48 h | AID 623901 | activation, % at 12.5 µM;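 active = mean activation of 30% or more, with every replicate also reaching 30%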;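 also: 0% = median of neutral control wells and 100% = median of positive control wells; higher luciferase signal means stronger suppression of miR-122 activity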
# Active calls of the source: *.
SMILES,miR122 inh
CCc1ccc(-c2cc(C(=O)NCc3ccccn3)c3ccccc3n2)cc1,-148.4
COc1cccc(-c2cnc3c(c2)C(=O)N([C@@H](C)CO)C[C@H](C)[C@H](CN(C)Cc2ccccc2)O3)c1,-10.7
COc1ccc(CN(C(=O)c2ccc(-c3ccccc3)[nH]2)C(C(=O)NCC2CCCO2)c2ccc(C)o2)cc1 (stereo not drawn),-230.2
C[C@@H]1CCCCO[C@@H](CN(C)CC2CCCCC2)[C@@H](C)CN([C@@H](C)CO)C(=O)c2cc(NC(=O)Nc3cccc4ccccc34)ccc2O1,31.0*
CCCN(C)C[C@H]1Oc2cc(Br)ccc2S(=O)(=O)N([C@H](C)CO)C[C@H]1C,-1.2
COCC(=O)N(C)C[C@@H]1Oc2cc(-c3cccc(F)c3)ccc2S(=O)(=O)N([C@H](C)CO)C[C@@H]1C,-4.9
CCCNC(=O)NC[C@@H]1[C@@H](c2ccc(C3=CCCCC3)cc2)[C@H](CO)N1C(C)=O,-114.3
Cc1ccc(-c2cnc3c(c2)C(=O)N([C@H](C)CO)C[C@@H](C)[C@@H](CN(C)C(=O)c2ccncc2)O3)cc1,2.8
CCn1c(Cl)c(C=O)s/c1=N\S(=O)(=O)c1ccccc1,72.1*
COCC(=O)Nc1ccc2c(c1)C(=O)N(C)C[C@H](OC)[C@H](C)CN(C(=O)COC)[C@@H](C)CO2,-2.5
CC(=O)N(C)C[C@@H]1Oc2cc(C#C[C@@H](C)O)ccc2S(=O)(=O)N([C@H](C)CO)C[C@@H]1C,4.1
C[C@@H]1CN([C@@H](C)CO)C(=O)c2cc(/C=C/c3ccccc3)cnc2O[C@@H]1CN(C)Cc1cccc(C(=O)O)c1,2.6
C[C@@H]1CN([C@H](C)CO)C(=O)c2cc(C#Cc3ccccc3F)cnc2O[C@@H]1CN(C)S(=O)(=O)c1ccccc1,3.3
C[C@H]1CN([C@@H](C)CO)C(=O)c2cc(C#CC3(O)CCCC3)cnc2O[C@H]1CN(C)S(=O)(=O)c1ccccc1,-3.6
C[C@@H]1CN([C@@H](C)CO)C(=O)Cc2cc(NC(=O)Nc3ccc(C(F)(F)F)cc3)ccc2O[C@H]1CN(C)CC1CCCCC1,31.5*
C[C@@H]1CN([C@@H](C)CO)S(=O)(=O)c2ccc(-c3ccc(C(=O)N(C)C)cc3)cc2O[C@@H]1CN(C)C(=O)C1CCC1,40.3*
O=C(C[C@@H]1C[C@H]2c3cc(NS(=O)(=O)c4ccc(F)cc4)ccc3O[C@H]2[C@H](CO)O1)NCc1ccc(-c2ccccc2)cc1,-111.0
C[C@H](CO)N1C[C@H](C)[C@@H](CN(C)C)Oc2cc(C#C[C@@H](C)O)ccc2S1(=O)=O,-4.3
CCCCc1cc(=O)oc2cc(C)cc(OC(C)C(=O)O)c12 (stereo not drawn),31.7*
COc1ccccc1-c1ccc2c(c1)O[C@H](CN(C)S(=O)(=O)c1ccc(C)cc1)[C@@H](C)CN([C@@H](C)CO)S2(=O)=O,1.7
CCCN(C)C[C@@H]1Oc2ncc(-c3cccc(C(F)(F)F)c3)cc2C(=O)N([C@H](C)CO)C[C@@H]1C,10.1
COc1ccc(S(=O)(=O)N(C)C[C@H]2Oc3ccc(N(C)C)cc3C(=O)N([C@H](C)CO)C[C@@H]2C)cc1,-112.2
Cc1cccc(S(=O)(=O)C(C#N)c2nc3ccccc3nc2N2CCCC2)c1 (stereo not drawn),-118.6
C[C@@H]1CN([C@@H](C)CO)S(=O)(=O)c2ccc(-c3ccccc3F)cc2O[C@@H]1CN(C)Cc1cccnc1,49.0*
COc1ccccc1NS(=O)(=O)c1cc(NC(=S)NCC2CCCO2)ccc1C (stereo not drawn),-99.2
SMILES,miR122 inh
CC(C)NC(=O)N(C)C[C@@H]1Oc2ncc(C#CC(C)(C)O)cc2C(=O)N([C@H](C)CO)C[C@@H]1C,7.5
C[C@@H]1CN([C@H](C)CO)S(=O)(=O)c2ccc(C#Cc3ccccn3)cc2O[C@@H]1CN(C)Cc1cccc(F)c1,-31.8
COc1cccc(CNC(=O)C[C@@H]2CC[C@H]3[C@H](COc4ccc(NC(C)=O)cc4C(=O)N3C)O2)c1,36.7*
C[C@@H]1CN([C@H](C)CO)C(=O)c2cc(C#Cc3ccccc3F)cnc2O[C@@H]1CN(C)C(=O)Cc1ccncc1,10.3
C[C@H](O)C#Cc1ccc2c(c1)O[C@H](CN(C)CC1CCOCC1)[C@H](C)CN([C@@H](C)CO)S2(=O)=O,5.3
COc1ccccc1S(=O)(=O)N(C)C[C@H]1Oc2cc(/C=C/c3ccccc3)ccc2S(=O)(=O)N([C@H](C)CO)C[C@@H]1C,-51.7
C[C@@H]1CN([C@H](C)CO)C(=O)c2cc(C#CC3(O)CCCC3)cnc2O[C@@H]1CN(C)S(C)(=O)=O,4.6
CCCNC(=O)NC[C@H]1[C@@H](c2ccc(C3=CCCC3)cc2)[C@@H](CO)N1C(C)=O,-92.9
CN1C(=O)c2cc(NC(=O)c3ccc(C(F)(F)F)cc3)ccc2OC[C@H]2O[C@H](CC(=O)NC3Cc4ccccc4C3)CC[C@@H]21,63.3*
C[C@H]1CN([C@@H](C)CO)C(=O)c2cc(C#CC3CCCC3)cnc2O[C@@H]1CN(C)C(=O)C1CCC1,-3.6
C[C@H]1CN([C@@H](C)CO)S(=O)(=O)c2ccc(C#Cc3ccncc3)cc2O[C@@H]1CN(C)S(=O)(=O)c1ccccc1,-105.5
C/C=C/c1cnc2c(c1)C(=O)N([C@H](C)CO)C[C@@H](C)[C@@H](CN(C)S(=O)(=O)c1ccc(C)cc1)O2,4.3
C[C@@H]1CN([C@@H](C)CO)C(=O)c2cc(Br)cnc2O[C@@H]1CN(C)Cc1ccccn1,4.4
C[C@@H]1CN([C@H](C)CO)C(=O)c2cc(Br)cnc2O[C@H]1CN(C)CC1CCOCC1,3.5
C[C@H]1CN([C@@H](C)CO)C(=O)c2cc(-c3cccnc3)cnc2O[C@H]1CN(C)C(=O)Nc1ccc(F)cc1,6.3
CC(C)C#Cc1ccc2c(c1)O[C@@H](CN(C)C(=O)CN(C)C)[C@@H](C)CN([C@@H](C)CO)S2(=O)=O,-4.6
O=C(Nc1ccc(S(=O)(=O)NCC2CCCO2)cc1)c1cccc(F)c1 (stereo not drawn),-90.6
COc1cccc(NC(=O)N(C)C[C@H]2Oc3ncc(C#Cc4cccnc4)cc3C(=O)N([C@@H](C)CO)C[C@@H]2C)c1,5.0
CC(C)CC#Cc1cnc2c(c1)C(=O)N([C@H](C)CO)C[C@H](C)[C@H](CN(C)C(=O)Nc1cccc(F)c1)O2,1.6
CC(C)C#Cc1cnc2c(c1)C(=O)N([C@H](C)CO)C[C@H](C)[C@@H](CN(C)C(=O)CC1CC1)O2,-5.5
C[C@@H]1CN([C@@H](C)CO)C(=O)c2cc(-c3cccc(F)c3)cnc2O[C@@H]1CN(C)Cc1cncnc1,-43.2
C[C@H](CO)N1C[C@H](C)[C@H](CN(C)S(=O)(=O)c2ccc(Cl)cc2)Oc2ccc(NC(=O)Nc3ccc(C(F)(F)F)cc3)cc2CC1=O,-94.1
C[C@H](CO)N1C[C@H](C)[C@@H](CN(C)Cc2ccccc2)Oc2ncc(-c3cncnc3)cc2C1=O,-3.8
Cc1ccccc1-c1cnc2c(c1)C(=O)N([C@H](C)CO)C[C@@H](C)[C@H](CN(C)C(=O)c1ccccc1)O2,4.3
C[C@@H]1CN([C@H](C)CO)C(=O)c2cc(/C=C/c3ccccc3)cnc2O[C@H]1CN(C)C(=O)C1CCOCC1,-1.2
CCOc1ccc(-c2cc(N)n(S(=O)(=O)c3ccc(OC)c(OC)c3)n2)cc1,-92.1
C[C@@H]1CN([C@H](C)CO)S(=O)(=O)c2ccc(-c3ccncc3)cc2O[C@@H]1CN(C)Cc1ccccn1,-14.4
CCC(=O)N(C)C[C@H]1Oc2cc(C#Cc3ccccc3)ccc2S(=O)(=O)N([C@H](C)CO)C[C@H]1C,55.7*
C[C@H]1CN([C@@H](C)CO)S(=O)(=O)c2ccc(-c3cncnc3)cc2O[C@H]1CN(C)Cc1ccccn1,5.1
